# IL-1B inflam inh: qHTS for Inhibitors of Inflammasome Signaling: IL-1-beta AlphaLISA Primary Screen. THP-1 LPS/ATP IL-1B secretion, AlphaLISA, 16 h; active compounds read low. AID 743279, 2014. activity change, % at 57.5 µM. 360,000 compounds, 4.7% hits; in the data active = activity change below about -50%; inconclusive = mostly about -30% to -49%; also: % is scaled to controls: 0 for no effect and ±100 for the full control effect
#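 Secreted IL-1B measured by AlphaLISA bead assay after 16 h compound exposure of THP-1 cells; compounds (final up to 57.5 uM) added 1 h before LPS (250 ng/mL) and ATP (1.25 mM) stimulation; lower signal means less secretion.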
# TGFb inhibitor: qHTS for Inhibitors of TGF-b. HepG2 CAGA-GFP TGF-b/SMAD3 reporter, GFP fluorescence, 18 h; TGF-beta stimulated, 500 pg/mL final. Potency, µM (top dose mostly 46.1 µM), for inactives: top-dose activity, negative = inhibition, most hits filed as inhibitors. 410,000 compounds, 1.2% hits. AID 588855, 2011; also: potency is read from the fitted curve at half-maximal effect; % is scaled to controls: 0 for no effect and ±100 for the full control effect; nearly all actives have a fitted effect of over 65% in size
#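 Per well, imaged GFP fluorescence of HEPG2 CAGA-GFP cells gives the signal; cells get compound, then TGF-beta (500 pg/mL final), 18 h at 37 degrees C; %Activity versus -TGF-beta and +DMSO controls.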
# HepG2 viability: qHTS for Inhibitors of TGF-b: Cytotox Counterscreen. HepG2 CAGA-GFP viability, ATP luminescence, 18 h. 410,000 compounds, 0.76% hits. Potency, µM (doses to about 46.1 µM), without a hit: top-dose activity change, negative = cytotoxicity, usual class: cytotoxic; also: potency is read from the fitted curve at half-maximal effect
#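 HepG2 CAGA-GFP cells (1000/well, DMEM with 1% FBS) received compound, then TGF-beta at 500 pg/mL final, and were incubated 18 hours at 37 degrees C. Viability was read by CellTiter-Glo luminescence. Media-only wells were set as complete cell-killing and DMSO as no toxicity.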
# Giardia killer: Small Molecules that selectively kill Giardia lamblia: qHTS; Giardia lamblia trophozoite viability; activity change, % at 7.66 µM, hits read low; 340,000 compounds, 0.15% hits; AID 540267, 2011; in the data active = activity change below about -80%; inconclusive = between about -30% and that limit;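 also: parasites exposed to compound for two days anaerobically before the ATP read; % is scaled to controls: 0 for no effect and ±100 for the full control effect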
#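 Luminescent ATP signal served as the viability read-out, measured 15-30 min after adding ATP detection reagent to trophozoites that had been incubated with compounds for 48 hrs at 37 deg C anaerobically at 100 cells/well.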
# HT1080 IDH1KD tx: qHTS for induction of synthetic lethality in tumor cells producing 2HG: qHTS for the HT-1080-IDH1KD cell line; Potency, µM (series often up to 46.1 µM), for the others: at the highest dose activity, negative = toxicity, hits mostly cytotoxic; 360,000 compounds, 2% hits; HT-1080 IDH1 knockdown viability, ATP luminescence, 48 h;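 also: potency is read from the fitted curve at half-maximal effect; 0% = DMSO wells and -100% = cell-free medium wells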
#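 % activity derives from luminescence (CellTiter-Glo), normalised to DMSO and no-cell wells. HT-1080-IDH1KD cells, 750/well, had 48 h compound exposure at 37 °C.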
# HT1080NT lethal: qHTS for induction of synthetic lethality in tumor cells producing 2HG: qHTS for the HT-1080-NT fibrosarcoma cell line; HT-1080-NT fibrosarcoma viability, CellTiter-Glo ATP luminescence, 48 h; Potency, µM (highest dose often 46.1 µM), for the others: at the highest dose activity, negative = less viability, actives largely listed as cytotoxic; AID 686970, 2013; 360,000 compounds, 1.6% hits;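 also: NT is the 2HG producing partner of a matched IDH1 knockdown line; potency is read from the fitted curve at half-maximal effect; 0% = DMSO-treated cells and -100% = media-only wells without cells; nearly all actives have a fitted effect of over 55% in size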
#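 Luminescent CellTiter-Glo readout after 48 hours of compound exposure at 37 degrees C defined viability of HT-1080-NT cells. Activity was normalized to DMSO wells and cell-free media wells; concentration-response curves were fitted and assigned curve classes.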
# Starred values were filed as active, the others as inactive; u = inconclusive; x = not tested or not shown; ! = not active in a repeat. In the library only some 6.5% were active in any assay of this set; here they are far more common. Unless noted, calls follow the shape of the dose curve; as a rule, active = well fitted curve in the direction sought with a large enough effect; inconclusive = small, poorly fitted or top-dose-only effect, or another doubt; inactive = no such curve, though single readings can be large; an effect the other way counts as inactive or inconclusive.
SMILES,IL-1B inflam inh,TGFb inhibitor,HepG2 viability,Giardia killer,HT1080 IDH1KD tx,HT1080NT lethal
CC(C)(C)c1cc(NCc2ccccn2)n2ncc(-c3ccc(Cl)cc3)c2n1,-24,-13%,-12%,5,2%,16%
OCCN1CCN(Cc2cc(Cl)c3cccnc3c2O)CC1,72,u,-26%,-3,3.2µM*,5µM*
Cc1ccc(C2=NCCn3c2c2ccc(C(F)(F)F)cc2[n+]3[O-])cc1,8,-1%,1%,-84*,4%,10%
CC(C)c1c(C(=O)N/N=C/c2ccc(OCc3ccccc3)cc2)nnn1-c1nonc1N,-12,-14%,-29%,9,-10%,-12%
Cc1oc(-c2ccccc2)cc1C(=O)Nc1cccc2ccccc12,-66*,-19%,-4%,-13,-1%,-15%
CCCOc1ccc(OCCCCNC(C)CC)cc1 (configuration not stated),0,32%,-11%,-1,6%,-15%
CCOC(=O)CSc1nnc(NC(=O)c2ccc3c(c2)OCO3)s1,-5,-46%,-33%,u,-1%,0%
N#Cc1cccc(C(c2nnnn2Cc2ccccc2)N2CCCC2)c1 (configuration not stated),6,-13%,-24%,-2,4%,0%
O=C(CS(=O)(=O)c1ccccc1)Nc1ccccc1Br,-28,u,-2%,16,10%,20%
N#Cc1c(N)n(CCNC(=O)c2ccc(Cl)cc2)c2nc3ccccc3nc12,-58*,-3%,-9%,9,-17%,-10%
CCOc1ccc(CNC(=O)c2ccc(Sc3ccc(Cl)cc3)c(NC(C)=O)c2)cc1OC,u,11µM*!,-33%,-8,-14%,-14%
C=C(C)CNC(=S)N/N=C/c1ccc([N+](=O)[O-])cc1,1,-11%,5%,11,2%,0%
COc1cc(CN2CCC(CO)(Cc3cccc(C(F)(F)F)c3)CC2)ccc1F,-52*,u,-137%,-20,-7%,1%
CCC(CC)C(=O)Nc1ccc2nc(SCc3ccccc3)sc2c1,x,-2%,-18%,x,x,x
CC(C)c1cc(CNC(=O)CCc2nnc(CCCc3ccccc3)o2)on1,4,-7%,-6%,5,0%,3%
Cc1ccc(NS(=O)(=O)c2ccc3c(c2)C(=O)c2ccccc2C3=O)c(C)c1,29,-8%,3%,-23,-30%,-29%
S=C(NCC1CCCO1)c1ccc(Br)cc1 (configuration not stated),-84*,17%,-6%,12,-12%,0%
Cc1cccc(OCC(=O)Nc2ccc3c(c2)nc(CCN2CCCCC2)n3C)c1,-50*,0%,-1%,9,1%,-5%
COc1ccc(-c2nnc(SCC(=O)Nc3cc(OC)ccc3OC)nc2-c2ccc(OC)cc2)cc1,x,10µM*,-13%,x,x,x
CC(=O)c1ccc(-c2cnc3c(NC=O)cc(-c4ccc(N5CCN(C)CC5)cc4)cn23)cc1,-27,u,-32%,x,u,26µM*
C[C@@]12C(=O)OC(=O)[C@]1(C)C1CCC2O1,-5,1.6µM*,-61%,-94*,1.5µM*,1.5µM*
Cc1ccc(-n2cccn2)c(CN2CCCC(C(=O)c3ccc4c(c3)OCO4)C2)c1 (configuration not stated),-60*,-25%,-23%,7,u,-15%
